Experimental data taken from the supplement of paper PMC8728848.
This is one part of a sample in which the strongest signals are shown more often than they occur.

Tests used:
Assay in all cases: glycan array binding signal (z-score within array); higher = stronger binding
Details in all cases: glycan notation: IUPAC condensed, linker removed
[1] = target: Fuc(a1-2)Gal(b1-3)GlcNAc(b1-2)Man(a1-3)[Fuc(a1-2)Gal(b1-3)GlcNAc(b1-2)Man(a1-6)]Man(b1-4)GlcNAc(b1-4)[Fuc(a1-6)]GlcNAc
How it was run: (§1)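 Glycan array binding is given as a within-array Z-score, which can be read as non-binding when negative. The arrays, 3228 of them, came from the Consortium for Functional Glycomics database and were retained only where the protein sequence was available. Z-scores were averaged across arrays of the same protein sequence at different concentrations or buffers and across linkers.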

Fuc(a1-2)Gal(b1-4)Glc6S = target: Fuc(a1-2)Gal(b1-4)Glc6S
How it was run: as §1

[2] = target: Fuc(a1-2)Gal(b1-4)GlcNAc(b1-3)Gal(b1-4)GlcNAc(b1-3)Gal(b1-4)GlcNAc
How it was run: as §1

[3] = target: Fuc(a1-2)Gal(b1-4)GlcNAc6S
How it was run: as §1

[4] = target: Fuc(a1-2)Gal(b1-4)[Fuc(a1-3)]GlcNAc
How it was run: as §1

[5] = target: Fuc(a1-2)Gal(b1-4)[Fuc(a1-3)]GlcNAc(b1-3)Gal(b1-4)[Fuc(a1-3)]GlcNAc(b1-3)Gal(b1-4)[Fuc(a1-3)]GlcNAc
How it was run: as §1

[6] = target: Fuc(a1-2)Gal6S(b1-4)GlcNAc
How it was run: as §1

[7] = target: Fuc(a1-2)[Gal(a1-3)]Gal(b1-3)GlcNAc(b1-2)Man(a1-3)[Fuc(a1-2)[Gal(a1-3)]Gal(b1-3)GlcNAc(b1-2)Man(a1-6)]Man(b1-4)GlcNAc(b1-4)GlcNAc
How it was run: as §1

Fuc(a1-3)GlcNAc = target: Fuc(a1-3)GlcNAc
How it was run: as §1

[8] = target: Fuc(a1-3)[Gal3S(b1-4)]GlcNAc
How it was run: as §1

Fuc(a1-4)GlcNAc = target: Fuc(a1-4)GlcNAc
How it was run: as §1

[9] = target: Gal(a1-3)Gal(b1-4)[Fuc(a1-3)]GalNAc
How it was run: as §1

Gal(a1-4)GlcNAc = target: Gal(a1-4)GlcNAc
How it was run: as §1

[10] = target: Gal(b1-3)GlcNAc(b1-3)Gal(b1-4)[Fuc(a1-3)]GlcNAc(b1-6)[Gal(b1-3)GlcNAc(b1-3)]Gal(b1-4)Glc
How it was run: as §1

[11] = target: Gal(b1-3)GlcNAc(b1-3)GalNAc
How it was run: as §1

[12] = target: Gal(b1-3)[GlcNAc(b1-6)]GlcNAc
How it was run: as §1

[13] = target: Gal(b1-4)GlcNAc(b1-2)[Gal(b1-4)GlcNAc(b1-4)]Man(a1-3)[GlcNAc(b1-4)][Gal(b1-4)GlcNAc(b1-2)Man(a1-6)]Man(b1-4)GlcNAc(b1-4)GlcNAc
How it was run: as §1

[14] = target: Gal(b1-4)GlcNAc(b1-3)Gal(b1-4)[Fuc(a1-3)GlcNAc(b1-6)]Gal(b1-4)Glc
How it was run: as §1

Glc(b1-4)Glc = target: Glc(b1-4)Glc
How it was run: as §1

[15] = target: GlcNAc(a1-3)Gal(b1-4)GlcNAc
How it was run: as §1

GlcNAc(b1-3)Gal = target: GlcNAc(b1-3)Gal
How it was run: as §1

[16] = target: GlcNAc(b1-3)Gal(b1-3)GalNAc
How it was run: as §1

[17] = target: GlcNAc(b1-3)[GlcNAc(b1-6)]Gal(b1-4)GlcNAc
How it was run: as §1

[18] = target: GlcNAc(b1-3)[GlcNAc(b1-6)]GlcNAc(b1-4)GlcNAc
How it was run: as §1

[19] = target: GlcNAc(b1-4)Gal(b1-4)GlcNAc
How it was run: as §1

[20] = target: GlcNAc6S(b1-3)Gal(b1-4)GlcNAc
How it was run: as §1

[21] = target: Neu5Ac(a2-3)Gal(b1-3)GlcNAc6S
How it was run: as §1

[22] = target: Neu5Ac(a2-3)Gal(b1-3)[Fuc(a1-4)]GlcNAc
How it was run: as §1

[23] = target: Neu5Ac(a2-3)Gal(b1-4)GlcNAc(b1-6)[Gal(b1-3)]GalNAc
How it was run: as §1

[24] = target: Neu5Ac(a2-3)Gal6S(b1-4)GlcNAc
How it was run: as §1

[25] = target: Neu5Ac(a2-3)Gal(b1-3)GlcNAc(b1-2)Man(a1-3)[GlcNAc(b1-4)][Neu5Ac(a2-3)Gal(b1-3)GlcNAc(b1-2)Man(a1-6)]Man(b1-4)GlcNAc(b1-4)GlcNAc
How it was run: as §1

[26] = target: Neu5Ac(a2-3)Gal(b1-3)GlcNAc(b1-3)GalNAc
How it was run: as §1

[27] = target: Neu5Ac(a2-3)Gal(b1-3)GlcNAc(b1-6)GalNAc
How it was run: as §1

[28] = target: Neu5Ac(a2-3)Gal(b1-3)[Neu5Ac(a2-6)]GalNAc
How it was run: as §1

[29] = target: Neu5Ac(a2-3)Gal(b1-4)GlcNAc
How it was run: as §1

[30] = target: Neu5Ac(a2-3)Gal(b1-4)GlcNAc(b1-3)Gal(b1-3)GlcNAc
How it was run: as §1

[31] = target: Neu5Ac(a2-3)Gal(b1-4)GlcNAc(b1-3)Gal(b1-4)[Fuc(a1-3)]GlcNAc
How it was run: as §1

[32] = target: Neu5Ac(a2-3)Gal(b1-4)[Fuc(a1-3)]GlcNAc(b1-3)GalNAc
How it was run: as §1

[33] = target: Neu5Ac(a2-6)Gal(b1-4)GlcNAc(b1-2)Man(a1-3)Man(b1-4)GlcNAc(b1-4)GlcNAc
How it was run: as §1

[34] = target: Neu5Ac(a2-6)Gal(b1-4)GlcNAc(b1-2)Man(a1-3)[Man(a1-6)]Man(b1-4)GlcNAc(b1-4)GlcNAc
How it was run: as §1

[35] = target: Neu5Ac(a2-6)Gal(b1-4)GlcNAc(b1-2)Man(a1-6)Man(b1-4)GlcNAc(b1-4)GlcNAc
How it was run: as §1

[36] = target: Neu5Ac(a2-6)Gal(b1-4)GlcNAc(b1-3)Gal(b1-4)GlcNAc(b1-3)Gal(b1-4)GlcNAc
How it was run: as §1

[37] = target: Neu5Ac(a2-8)Neu5Ac(a2-3)[GalNAc(b1-4)]Gal(b1-4)Glc
How it was run: as §1

[38] = target: Neu5Ac(a2-8)Neu5Ac(a2-8)Neu5Ac(a2-3)Gal(b1-4)Glc
How it was run: as §1

B1: AAL (Aleuria aurantia), P18891 (protein)
chain: PTEFLYTSKIAAISWAATGGRQQRVYFQDLNGKIREAQRGGDNPWTGGSSQNVIGEAKLFSPLAAVTWKSAQGIQIRVYCVNKDNILSEFVYDGSKWITGQLGSVGVKVGSNSKLAALQWGGSESAPPNIRVYYQKSNGSGSSIHEYVWSGKWTAGASFGSTVPGTGIGATAIGPGRLRIYYQATDNKIREHCWDSNSWYVGGFSASASAGVSIAAISWGSTPNIRVYWQKGREELYEAAYGGSWNTPGQIKDASRPTPSLPDTFIAANSSGNIDISVFFQASGVSLQQWQWISGKGWSIGAVVPTGTPAGW
glycan array binding signal (z-score) [1]: -0.012
glycan array binding signal (z-score) (Fuc(a1-2)Gal(b1-4)Glc6S): 3.52
glycan array binding signal (z-score) [2]: 3.03
glycan array binding signal (z-score) [3]: 2.6
glycan array binding signal (z-score) [4]: 2.51
glycan array binding signal (z-score) [5]: 2.68
glycan array binding signal (z-score) [6]: 2.6
glycan array binding signal (z-score) [7]: -0.407
glycan array binding signal (z-score) (Fuc(a1-3)GlcNAc): 2.85
glycan array binding signal (z-score) [8]: 1.76
glycan array binding signal (z-score) (Fuc(a1-4)GlcNAc): 1.99
glycan array binding signal (z-score) [9]: 2.52
glycan array binding signal (z-score) (Gal(a1-4)GlcNAc): -0.498
glycan array binding signal (z-score) [10]: 0.584
glycan array binding signal (z-score) [11]: -0.414
glycan array binding signal (z-score) [12]: -0.62
glycan array binding signal (z-score) [13]: -0.348
glycan array binding signal (z-score) [14]: 0.521
glycan array binding signal (z-score) (Glc(b1-4)Glc): -0.525
glycan array binding signal (z-score) [15]: -0.512
glycan array binding signal (z-score) (GlcNAc(b1-3)Gal): -0.501
glycan array binding signal (z-score) [16]: -0.515
glycan array binding signal (z-score) [17]: -0.514
glycan array binding signal (z-score) [18]: -0.567
glycan array binding signal (z-score) [19]: -0.525
glycan array binding signal (z-score) [20]: -0.391
glycan array binding signal (z-score) [21]: -0.493
glycan array binding signal (z-score) [22]: 1.33
glycan array binding signal (z-score) [23]: -0.444
glycan array binding signal (z-score) [24]: 1.5

B2: Intelectin-1a (Mus musculus) (protein)
chain: AEWSHPQFEKAEENLDTNRWGNSFFSSLPRSCKEIKQEHTKAQDGLYFLRTKNGVIYQTFCDMTTAGGGWTLVASVHENNMRGKCTVGDRWSSQQGNRADYPEGDGNWANYNTFGSAEAATSDDYKNPGYFDIQAENLGIWHVPNKSPLHNWRKSSLLRYRTFTGFLQHLGHNLFGLYKKYPVKYGEGKCWTDNGPALPVVYDFGDARKTASYYSPSGQREFTAGYVQFRVFNNERAASALCAGVRVTGCNTEHHCIGGGGFFPEGNPVQCGDFASFDWDGYGTHNGYSSSRKITEAAVLLFYR
glycan array binding signal (z-score) [19]: -0.454
glycan array binding signal (z-score) [25]: -0.723
glycan array binding signal (z-score) [26]: -0.237
glycan array binding signal (z-score) [27]: 0.808
glycan array binding signal (z-score) [28]: -0.222
glycan array binding signal (z-score) [29]: -1.12
glycan array binding signal (z-score) [30]: -0.402
glycan array binding signal (z-score) [31]: -0.8
glycan array binding signal (z-score) [32]: 6.37
glycan array binding signal (z-score) [33]: 0.578
glycan array binding signal (z-score) [34]: 3.98
glycan array binding signal (z-score) [35]: -0.293
glycan array binding signal (z-score) [36]: 0.765
glycan array binding signal (z-score) [37]: -0.791
glycan array binding signal (z-score) [38]: -0.483
